Data from PubChem BioAssay (NCATS).
Results filed as inconclusive are left out. A call without a number means that no potency is given here. A number with no mark means an inactive call. Activity calls are given as the source filed them. Calls follow the shape of the full dose curve. Numbered stars: 1 amine (or outer) side, 2 acyl side, 3 side chain; on linkers, the order of the positions; unused ones are H or OH. Bridge positions count the residues as written; N and C are the ends. Square brackets hold non-standard residues; d marks the D form. Peptide text beside a SMILES is read from it. * marks the point of attachment. ξ: configuration not given here. pTerphenylCO(4''-OnC5H11) = CCCCCOc1ccc(-c2ccc(-c3ccc(C(=O)*)cc3)cc2)cc1; ξOrn(4,5-diOH) = O=C(C(CC(O)C(O)N[*:3])N[*:1])[*:2]; ξhTyr(βξ-OH,γξ-OH) = NC(C(=O)O)C(O)C(O)c1ccc(O)cc1; ξPro(3ξ-OH,4ξ-Me) = CC1CNC(C(=O)O)C1O; Hyp = O=C(O)[CH]1C[CH](O)CN1

assay: Primary qHTS for inhibitors of MERS-S pseudo-typed particle cell entry (AID 1479149); conditions: MERS-S pseudotyped particle entry, luciferase; series mostly up to 57.1 µM; also: nearly all actives have a fitted effect of over 60% in size; also: potency is read from the fitted curve at half-maximal effect

**Q.** With CO[C@H]1C[C@H](O[C@@H]2[C@H](C)O[C@H](O[C@@H]3/C(C)=C/C[C@@H]4C[C@@H](C[C@]5(C=C[C@H](C)[C@@H](C6CCCCC6)O5)O4)OC(=O)[C@@H]4C=C(C)C(O)[C@H]5OC/C(=C\C=C\[C@@H]3C)[C@]54O)C[C@@H]2OC)O[C@@H](C)[C@@H]1O (stereo partly specified) as the compound, how does the Potency read?
**A.** The Potency was “inactive”.

**Q.** With CCCCC(O)c1ccccc1 (stereo unspecified) as the compound, how does the Potency read?
**A.** The Potency was “inactive”.

**Q.** With OCCOc1ccc(/C(=C(/CCCl)c2ccccc2)c2ccccc2)cc1 as the compound, how does the Potency read?
**A.** The Potency was “inactive”.

**Q.** For CNCc1cc(-c2ccccc2F)n(S(=O)(=O)c2cccnc2)c1, which Potency is on record?
**A.** Its Potency is “inactive”.

**Q.** Which Potency does the source give for C[C@H]1[C@H](OC(=O)CCC(=O)O)O[C@@H]2O[C@@]3(C)CC[C@H]4[C@H](C)CC[C@@H]1[C@@]24OO3 here?
**A.** Its Potency is 2.82 µM (active).

**Q.** With COc1cc2c(cc1O)CCN[C@]21CS[C@@H]2c3c(OC(C)=O)c(C)c4c(c3[C@H](COC1=O)N1[C@@H]2[C@H]2c3c(cc(C)c(OC)c3O)C[C@@H]([C@@H]1O)N2C)OCO4 as the compound, how does the activity change, negative = inhibition read?
**A.** The activity change, negative = inhibition was -71.9% [at 11.4 µM].

**Q.** With CN(C)C(=O)c1cc2cnc(Nc3ccc(N4CCNCC4)cn3)nc2n1C1CCCC1 as the compound, how does the Potency read?
**A.** The Potency was “inactive”.

**Q.** With CC(=O)OC1CC(OC2C(O)CC(OC3C(O)CC(OC4CCC5(C)C(CCC6C5CCC5(C)C(C7=CC(=O)OC7)CCC65O)C4)OC3C)OC2C)OC(C)C1O (stereo unspecified) as the compound, how does the Potency read?
**A.** Its Potency is “inactive”.

**Q.** For CCCCCOc1ccc(-c2ccc(-c3ccc(C(=O)NC4CC(O)C(O)NC(=O)C5C(O)C(C)CN5C(=O)C(C(C)O)NC(=O)C(C(O)C(O)c5ccc(O)cc5)NC(=O)C5CC(O)CN5C(=O)C(C(C)O)NC4=O)cc3)cc2)cc1 (stereo not drawn) ({pTerphenylCO(4''-OnC5H11)}-[ξOrn(4,5-diOH)]T[Hyp][ξhTyr(βξ-OH,γξ-OH)]T[ξPro(3ξ-OH,4ξ-Me)]; lactam 1-C; configuration not given here), which Potency is on record?
**A.** Its Potency is 11.2 µM (active).

**Q.** Which Potency does the source give for CNC(C)C(O)c1ccccc1 (stereo unspecified) here?
**A.** The Potency was “inactive”.

**Q.** For O=P(O)(O)OC(CO)CO, which Potency is on record?
**A.** Its Potency is “inactive”.

**Q.** For Cc1cc(-c2ccc(N=Nc3ccc4c(S(=O)(=O)O)cc(S(=O)(=O)O)c(N)c4c3O)c(C)c2)ccc1N=Nc1ccc2c(S(=O)(=O)O)cc(S(=O)(=O)O)c(N)c2c1O, which Potency is on record?
**A.** Its Potency is “inactive”.

**Q.** With Cc1c(N)nc(C(CC(N)=O)NCC(N)C(N)=O)nc1C(=O)NC(C(=O)NC(C)C(O)C(C)C(=O)NC(C(=O)NCCc1nc(-c2nc(C(=O)NCCCN[C@@H](C)c3ccccc3)cs2)cs1)C(C)O)C(O[C@@H]1O[C@@H](CO)[C@@H](O)[C@H](O)[C@@H]1O[C@H]1O[C@H](CO)[C@@H](O)[C@H](OC(N)=O)[C@@H]1O)c1cnc[nH]1 (stereo partly specified) as the compound, how does the Potency read?
**A.** Its Potency is “inactive”.

**Q.** For Nc1nc(NC2CC2)c2ncn([C@H]3C=C[C@@H](CO)C3)c2n1, which Potency is on record?
**A.** The Potency was “inactive”.

**Q.** With COC(=O)[C@@H](N)CS as the compound, how does the Potency read?
**A.** The Potency was “inactive”.

**Q.** For CCOc1nc2cccc(C(=O)OC(C)OC(=O)OC3CCCCC3)c2n1Cc1ccc(-c2ccccc2-c2nn[nH]n2)cc1 (stereo unspecified), which Potency is on record?
**A.** The Potency was “inactive”.

**Q.** Which Potency does the source give for C[C@@]12CCCCC[C@@H](Cc3ccc(O)cc31)[C@H]2N here?
**A.** Its Potency is “inactive”.

**Q.** Which Potency does the source give for NCCS[As](SCCN)c1ccc(Nc2nc(N)nc(N)n2)cc1 here?
**A.** Its Potency is “inactive”.

**Q.** For CCCOc1ccc2nc(NC(=O)OC)sc2c1, which Potency is on record?
**A.** The Potency was “inactive”.

**Q.** With C[C@@H](c1nc(-c2ccc(C#N)cc2)cs1)[C@](O)(Cn1cncn1)c1cc(F)ccc1F as the compound, how does the Potency read?
**A.** The Potency was 10 µM (active).

**Q.** Which Potency does the source give for COc1cc(CNC(=O)CCCC/C=C/C(C)C)ccc1O here?
**A.** Its Potency is “inactive”.

**Q.** Which Potency does the source give for C[C@H]1O[C@@H](O[C@H]2[C@@H](O)C[C@H](O[C@H]3[C@@H](O)C[C@H](O[C@H]4CC[C@@]5(C)[C@H](CC[C@@H]6[C@@H]5C[C@@H](O)[C@]5(C)[C@@H](C7=CC(=O)OC7)CC[C@]65O)C4)O[C@@H]3C)O[C@@H]2C)C[C@H](O)[C@@H]1O here?
**A.** Its Potency is “inactive”.

**Q.** Which Potency does the source give for C=CC(=O)N1CCCC(n2nc(-c3ccc(Oc4ccccc4)cc3)c3c(N)ncnc32)C1 (stereo unspecified) here?
**A.** The Potency was “inactive”.

**Q.** Which Potency does the source give for COc1ccc2c(=O)c(C)c(-c3ccccc3)oc2c1CN(C)C here?
**A.** The Potency was “inactive”.

**Q.** Which Potency does the source give for CC(=O)O[C@H]1C[C@@H]2CC[C@@H]3[C@H](CC[C@@]4(C)[C@H]3C[C@H](N3CC[N+](C)(C)CC3)[C@@H]4OC(C)=O)[C@@]2(C)C[C@@H]1N1CC[N+](C)(C)CC1 here?
**A.** The Potency was “inactive”.

**Q.** For CCN(CC)C(=O)[C@]1(c2ccccc2)C[C@H]1CN, which Potency is on record?
**A.** The Potency was “inactive”.

assay: Primary qHTS for Vero E6 cytotoxicity: counterscreen for inhibitors of SARS-S pseudo-typed particle cell entry (AID 1479150); conditions: cell viability; series mostly up to 57.1 µM

**Q.** For CO[C@H]1C[C@H](O[C@@H]2[C@H](C)O[C@H](O[C@@H]3/C(C)=C/C[C@@H]4C[C@@H](C[C@]5(C=C[C@H](C)[C@@H](C6CCCCC6)O5)O4)OC(=O)[C@@H]4C=C(C)C(O)[C@H]5OC/C(=C\C=C\[C@@H]3C)[C@]54O)C[C@@H]2OC)O[C@@H](C)[C@@H]1O (stereo partly specified), which Potency is on record?
**A.** The Potency was “inactive”.

**Q.** With CCCCC(O)c1ccccc1 (stereo unspecified) as the compound, how does the Potency read?
**A.** Its Potency is “inactive”.

**Q.** For OCCOc1ccc(/C(=C(/CCCl)c2ccccc2)c2ccccc2)cc1, which Potency is on record?
**A.** The Potency was “inactive”.

**Q.** Which Potency does the source give for CNCc1cc(-c2ccccc2F)n(S(=O)(=O)c2cccnc2)c1 here?
**A.** The Potency was “inactive”.

**Q.** With CCCCCCCCC=CCCCCCCCC(=O)NCCOC(=O)CC(C(=O)O)S(=O)(=O)O (stereo unspecified) as the compound, how does the Potency read?
**A.** The Potency was “inactive”.

**Q.** Which Potency does the source give for C[C@H]1[C@H](OC(=O)CCC(=O)O)O[C@@H]2O[C@@]3(C)CC[C@H]4[C@H](C)CC[C@@H]1[C@@]24OO3 here?
**A.** The Potency was “inactive”.

**Q.** For CN(C)C(=O)c1cc2cnc(Nc3ccc(N4CCNCC4)cn3)nc2n1C1CCCC1, which Potency is on record?
**A.** The Potency was “inactive”.

**Q.** With CCCCCOc1ccc(-c2ccc(-c3ccc(C(=O)NC4CC(O)C(O)NC(=O)C5C(O)C(C)CN5C(=O)C(C(C)O)NC(=O)C(C(O)C(O)c5ccc(O)cc5)NC(=O)C5CC(O)CN5C(=O)C(C(C)O)NC4=O)cc3)cc2)cc1 (stereo not drawn) ({pTerphenylCO(4''-OnC5H11)}-[ξOrn(4,5-diOH)]T[Hyp][ξhTyr(βξ-OH,γξ-OH)]T[ξPro(3ξ-OH,4ξ-Me)]; lactam 1-C; configuration not given here) as the compound, how does the Potency read?
**A.** Its Potency is “inactive”.

**Q.** For CNC(C)C(O)c1ccccc1 (stereo unspecified), which Potency is on record?
**A.** Its Potency is “inactive”.

**Q.** With O=P(O)(O)OC(CO)CO as the compound, how does the Potency read?
**A.** Its Potency is “inactive”.

**Q.** With Cc1c(N)nc(C(CC(N)=O)NCC(N)C(N)=O)nc1C(=O)NC(C(=O)NC(C)C(O)C(C)C(=O)NC(C(=O)NCCc1nc(-c2nc(C(=O)NCCCN[C@@H](C)c3ccccc3)cs2)cs1)C(C)O)C(O[C@@H]1O[C@@H](CO)[C@@H](O)[C@H](O)[C@@H]1O[C@H]1O[C@H](CO)[C@@H](O)[C@H](OC(N)=O)[C@@H]1O)c1cnc[nH]1 (stereo partly specified) as the compound, how does the Potency read?
**A.** The Potency was “inactive”.

**Q.** For CC1(S(=O)(=O)O)CC(=O)c2ccccc2C1=O (stereo unspecified), which Potency is on record?
**A.** The Potency was “inactive”.

**Q.** With COC(=O)[C@@H](N)CS as the compound, how does the Potency read?
**A.** The Potency was “inactive”.

**Q.** With CCOc1nc2cccc(C(=O)OC(C)OC(=O)OC3CCCCC3)c2n1Cc1ccc(-c2ccccc2-c2nn[nH]n2)cc1 (stereo unspecified) as the compound, how does the Potency read?
**A.** Its Potency is “inactive”.

**Q.** Which Potency does the source give for C[C@@]12CCCCC[C@@H](Cc3ccc(O)cc31)[C@H]2N here?
**A.** Its Potency is “inactive”.

**Q.** Which Potency does the source give for CCc1cc2c(cc1CC)CC(NC[C@H](O)c1ccc(O)c3[nH]c(=O)ccc13)C2 here?
**A.** The Potency was “inactive”.

**Q.** With NCCS[As](SCCN)c1ccc(Nc2nc(N)nc(N)n2)cc1 as the compound, how does the Potency read?
**A.** Its Potency is “inactive”.

**Q.** Which Potency does the source give for COc1ccc2c(c1)OC(C)(C)C(c1ccccc1)C2c1ccc(OCCN2CCCC2)cc1 (stereo unspecified) here?
**A.** Its Potency is “inactive”.

**Q.** With COc1cc(CNC(=O)CCCC/C=C/C(C)C)ccc1O as the compound, how does the Potency read?
**A.** The Potency was “inactive”.

**Q.** For C=CC(=O)N1CCCC(n2nc(-c3ccc(Oc4ccccc4)cc3)c3c(N)ncnc32)C1 (stereo unspecified), which Potency is on record?
**A.** The Potency was “inactive”.

**Q.** For CO[C@H]1C[C@@H]2CC[C@@H](C)[C@@](O)(O2)C(=O)C(=O)N2CCCC[C@H]2C(=O)O[C@H]([C@@H](C)C[C@@H]2CC[C@@H](O)[C@H](OC)C2)CC(=O)[C@H](C)/C=C(\C)[C@@H](O)[C@@H](OC)C(=O)[C@H](C)C[C@H](C)/C=C/C=C/C=C/1C, which Potency is on record?
**A.** The Potency was “inactive”.

**Q.** With C(=C\c1ccncc1)/c1ccccc1 as the compound, how does the Potency read?
**A.** The Potency was “inactive”.

**Q.** Which Potency does the source give for COc1ccc2c(=O)c(C)c(-c3ccccc3)oc2c1CN(C)C here?
**A.** The Potency was “inactive”.

**Q.** With CC(=O)O[C@H]1C[C@@H]2CC[C@@H]3[C@H](CC[C@@]4(C)[C@H]3C[C@H](N3CC[N+](C)(C)CC3)[C@@H]4OC(C)=O)[C@@]2(C)C[C@@H]1N1CC[N+](C)(C)CC1 as the compound, how does the Potency read?
**A.** The Potency was “inactive”.

**Q.** For CCN(CC)C(=O)[C@]1(c2ccccc2)C[C@H]1CN, which Potency is on record?
**A.** Its Potency is “inactive”.
